LDHA inh: blocks human lactate dehydrogenase A; P00338; purified LDHA, NADH/diaphorase-resazurin fluorescence; hits give low values; activity change, % (values are at about 110 or 230 µM); 0.15% of 480,000 active; in the data active = activity change below about -30%; inconclusive = mostly about -25% to -30%
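Enzyme activity of human lactate dehydrogenase 5 (2 nM; 0.06 mM NADH, 0.2 mM pyruvate, 5 min, RT) is measured via a resazurin/diaphorase fluorescence readout of residual NADH.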
S2 tox: reduces viability in counter-screen for ATXN expression inhibitors; S2 cells (HEK-293 line with an ATXN2-luciferase reporter) viability, CellTiter-Fluor protease fluorescence, 24 h; 0.49% of 400,000 active; Potency, µM (titrated, usually from 56.7 µM), hits mostly cytotoxic; also: nearly all actives have a fitted effect of over 40% in size
IDH1 R132H inh: inhibitors of human mutant IDH1 R132H; O75874; IDH1-R132H enzyme, NADPH consumption, diaphorase/resazurin fluorescence; Potency, µM (highest dose often 76.6 µM), hits mostly inhibitors; 0.093% of 390,000 active; AID 602179; also: nearly all actives have a fitted effect of over 65% in size
Target sequence (O75874 whole entry R132H, stated change not applied): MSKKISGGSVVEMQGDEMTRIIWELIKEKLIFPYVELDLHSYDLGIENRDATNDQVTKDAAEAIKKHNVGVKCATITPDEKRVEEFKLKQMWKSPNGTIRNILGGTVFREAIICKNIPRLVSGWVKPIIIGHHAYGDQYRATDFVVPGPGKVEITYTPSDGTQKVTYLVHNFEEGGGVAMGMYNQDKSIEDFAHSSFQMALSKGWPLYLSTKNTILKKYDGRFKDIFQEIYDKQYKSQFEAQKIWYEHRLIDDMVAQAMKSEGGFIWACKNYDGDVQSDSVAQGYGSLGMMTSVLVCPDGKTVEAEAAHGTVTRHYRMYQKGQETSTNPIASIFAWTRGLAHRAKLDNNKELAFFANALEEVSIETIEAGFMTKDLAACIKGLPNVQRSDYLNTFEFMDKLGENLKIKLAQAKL
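IDH1-R132H (0.5 ug/mL) preincubated 30 min with compound, then NADPH (0.016 mM) and alpha-KG (2 mM) added; 80 min at RT, pH 7.5. Remaining NADPH coupled via diaphorase/resazurin to fluorescence (540/590 nm); concentration-response curves normalized to no-enzyme control.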
HepG2 viability: kills HepG2 cells in TGF-b inhibitor counter-screen | 0.76% of 410,000 active | AID 588856 | Potency, µM (series often up to 46.1 µM), hits mostly cytotoxic | HepG2 CAGA-GFP viability, ATP luminescence, 18 h
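HepG2 CAGA-GFP cells (1000/well, DMEM with 1% FBS) received compound, then TGF-beta at 500 pg/mL final, and were incubated 18 hours at 37 degrees C. Viability was read by CellTiter-Glo luminescence. Media-only wells were set as complete cell-killing and DMSO as no toxicity.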
ATXN2 expr inh: inhibitors of ATXN2 expression. 0.72% of 360,000 active. HEK-293 ATXN2-luciferase reporter, luminescence, 24 h. Potency, µM (top dose mostly 57 µM), most hits filed as inhibitors; also: nearly all actives have a fitted effect of over 55% in size
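ATXN2-luciferase reporter cells (luciferase flanked by upstream and downstream ATXN2 gene portions) were treated 24 h at 37 °C with compounds at up to 57 uM. SteadyGlo luminescence gave expression; GF-AFC fluorescence gave viability.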
TGFb SMAD3 inh: TGF-b pathway inhibition. HepG2 CAGA-GFP TGF-b/SMAD3 reporter, GFP fluorescence, 18 h; TGF-beta stimulated, 500 pg/mL final. Potency, µM (doses to about 46.1 µM), hits mostly inhibitors. 1.2% of 410,000 active; also: nearly all actives have a fitted effect of over 65% in size
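Smad-responsive CAGA-GFP expression was quantified in HEPG2 cells exposed to compounds and 500 pg/mL final TGF-beta for 18 h at 37 degrees C; unstimulated wells defined full inhibition.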
A number is an active result; n = inactive; u = inconclusive; x = not tested or not shown; ! = a repeat was not active; [ ] = another dose, or the depositor's remark. This is a sample that favours compounds with a hit; in the whole collection about 2.2% have one here. Unless noted, calls follow the shape of the dose curve; as a rule, active = well fitted curve in the direction sought with a large enough effect; inconclusive = small, poorly fitted or top-dose-only effect, or another doubt; inactive = no such curve, though single readings can be large; an effect the other way counts as inactive or inconclusive.

SMILES | LDHA inh | S2 tox | IDH1 R132H inh | HepG2 viability | ATXN2 expr inh | TGFb SMAD3 inh
CC(C(=O)Nc1ccc(C(F)(F)F)cc1)N(C)CC(=O)N1CCN(Cc2ccccc2)CC1 (configuration not stated) | n | n | n | n | n | u
CC1CCN(S(=O)(=O)c2ccc3c(c2)oc(=O)n3CC(=O)O)CC1 | n | x | n | n | x | n
Cc1ccc(-c2csc(C(O)c3cccc(Cl)c3)n2)cc1C (configuration not stated) | n | n | x | n | n | 12.6µM
COc1cc(/C=C/c2ccc3cccc(O)c3n2)cc(Br)c1OC | n | u | n | n | n | n
CCOc1ccc(OCc2cccc(C(=O)N3CCCC3)c2)cc1 | n | n | n | n | 7.9µM | n
Cc1ccc(-c2ccc(C=O)o2)cc1Cl | n | x | x | x | x | x
CCCN1CCN(CCCNC(=O)c2cc3c(s2)-c2ccccc2OC3)CC1 | n | n | n | n | u | u
O=S1(=O)CCOC[C@H](Cc2ccccc2)N1Cc1cccc(C(F)(F)F)c1 | n | n | n | n | n | n
COCCCNCCCOc1ccc(Cl)cc1C(C)(C)C | n | u | n | 16µM | u | u
COc1cc(C2c3cc4c(cc3OC(NNC(N)=S)C2C)OCO4)cc(OC)c1OC (configuration not stated) | n | u | n | n | n | u
NC(=S)NN=Cc1nccc2c(C(F)(F)C(F)(F)C(F)(F)F)cccc12 | n | x | n | n | x | 1.4µM
COC(=O)C(Nc1ccccc1Cl)(c1cc(C)c(O)c(C)c1)C(F)(F)F (configuration not stated) | n | n | u | 16µM | u | 10µM
C=CCC[C@H](Cc1ccc(F)cc1)C(=O)OC[C@H](Cc1c[nH]c2ccccc12)NC(=O)[C@H](CC=C)CC(=O)N[C@H](CO)Cc1ccccc1 | n | u | n | n | n | n
O=[N+]([O-])c1ccc(NC(=S)NCCc2ccccc2)cc1 | n | n | n | n | n[11.3 µM] | u
COCCCNC(=O)CSc1c2c(nc3ccc(Cl)cc13)CCCC2 | n | n | n | n | x | 13µM!
O=S(=O)(c1ccc(Br)cc1)c1nnn2c1nc(NCCc1ccccc1)c1sccc12 | n | x | n | n | x | u
O=C(O)/C=C/C(=O)c1ccc2c(c1)CCc1ccccc1-2 | n | 7.1µM | n | 11µM | 5.6µM | u
c1ccc(-c2nnc(CNC3CCCCCC3)o2)cc1 | n | x | x | x | x | x
O=C(Nc1cccc(-c2ccc(N3CCCCC3)nn2)c1)c1ccc(Br)o1 | n | n | n | n | n | n
Cc1cccc(C)c1NC(=O)Nc1nc(C(N)c2ccccc2Cl)cs1 (configuration not stated) | n | u | x | n | n | n
O=C(O)CCc1ccc(S(=O)(=O)Nc2cccc(C(=O)O)c2)cc1 | n | x | x | x | x | x
CN(C)CCNC(=O)c1ccc(COc2ccc(Cl)cc2Cl)cc1 | n | u | n | 11.2µM | u | u
O=C(CSc1nnnn1-c1cccc(O)c1)NC1CC1 | n | n | n | n | n | u
CCCCN(CCCNC(=O)c1ccc2c(c1)NC(=O)CN2C)c1ccccc1 | n | 18µM | n | 16µM | x | u
COc1cccc(-c2cnc3c(NC=O)cc(-c4cccc(C(=O)N(C)C)c4)cn23)c1 | n | n | x | n | n | 3.5µM
SMILES | LDHA inh | S2 tox | IDH1 R132H inh | HepG2 viability | ATXN2 expr inh | TGFb SMAD3 inh
COc1cc(/C=C/c2nc(-c3ccccc3O)n[nH]2)cc(OC)c1OC | n | n | n | 11µM | n | u
CN(C)c1ccc(/C=C/c2nc3ccccc3s2)cc1 | n | x | n | n | u | 13µM!
Cc1noc(C)c1CSCC(=O)Nc1nc(-c2ccc(F)c(F)c2)cs1 | n | u | n | n | 22.4µM | u
CCOc1cc2c3c(c1)C1(Nc4ccccc4S1)C(=O)N3C(C)(C)CC2C (configuration not stated) | n | n | n | n | n | 12.6µM
C=Cc1ccc(CN2C(=O)c3ccccc3Sc3ccc(C(=O)OCc4ccco4)cc32)cc1 | n | n | n | n | n | n
COc1cc(NC(=O)C2=C(C)OCCS2)c(Cl)cc1C(=O)NCc1ccc2c(c1)OCO2 | n | x | x | x | x | x
Cc1nn(-c2nc3c(c(=O)n(CC(N)=O)c(=O)n3C)n2Cc2ccccc2)c(C)c1C | -33 | x | x | x | x | x
O=C(CCSc1nc2ccccc2s1)Nc1ccc(F)cc1 | n | x | x | x | x | x
COc1cc(OC)c(OC)cc1/C=C1\CC(C)C/C(=C\c2cc(OC)c(OC)cc2OC)C1=O (configuration not stated) | n | u | n | 11µM | 13µM | u
C=CCC[C@H](Cc1ccc(F)cc1)C(=O)OC[C@H](Cc1c[nH]c2ccccc12)NC(=O)[C@@H](CC=C)CC(=O)N[C@H](CO)Cc1ccccc1 | n | u | n | n | n | 13µM
N#Cc1nc(-c2cccc3ccccc23)oc1NCCN1CCCCC1 | n | n | n | 22µM | n | n
COc1ccc(-c2nc3ccccc3n2Cc2ccc(C)cc2)cc1 | n | n | n | n | n | u
COC(=O)c1ccc(COc2ccc(OCc3ccccc3)cc2)o1 | n | x | x | x | x | x
Cc1cc(C)n2c(Nc3ccc(C(C)C)cc3)c(-c3ccsc3)nc2n1 | n | x | n | n | x | 3.55µM
CCOc1ccc(-c2n[nH]c(C)c2Oc2ccc(OC)cc2)c(O)c1 | n | n | n | 13µM | n | u
CCOP(=O)(Nc1cccc2oc(=O)c3ccccc3c12)OCC | n | n | n | n | n | n
CCOc1ccccc1NC(=O)C(NCCN(C)C)c1ccccc1 (configuration not stated) | -41 | u | n | n | n | n
O=C(CCNS(=O)(=O)c1ccc(Br)cc1)NCc1ccc(Cl)cc1 | n | n | n | 11µM | n | n
COc1ccc(OC)c(/C=C/c2cc3ccccc3c[n+]2C)c1 | n | x | x | n | x | n
CN(CCNC(=O)c1c[nH]c2c1ccc1ccccc12)CCNC(=O)c1c[nH]c2c1ccc1ccccc12 | n | 35µM | n | n | u | 13µM
O=C(NC(c1ccc(F)cc1)c1ccc2ccccc2n1)C1CCN(CCOc2ccc(F)cc2)CC1 (configuration not stated) | n | 16µM | x | 16µM | 28µM | 11µM
CCN(Cc1ccccc1)S(=O)(=O)c1ccc(C(=O)Nc2nnc(C3CC3)o2)cc1 | n | n | n | n | 20µM | n
Cc1[nH]c2ccccc2c1C1(O)C(=O)N(Cc2ccccc2)c2ccc(Cl)cc21 (configuration not stated) | n | u | n | 16µM | u | u
CCOc1cc(C(=O)NN=C2CCCC2)cc(OCC)c1OCC | n | n | n | n | n | u
NNC(=O)CN(CCc1ccccc1)S(=O)(=O)c1ccc(Cl)cc1 | n | n | n | n | n | n
COc1cc2c(cc1NC(=O)C(C)Sc1cccc[n+]1[O-])oc1ccccc12 (configuration not stated) | n | n | n | n | n | u
COc1cc(NC(=O)c2cnc(N)o2)cc(C(=O)Nc2cccc(C(F)(F)F)c2)c1 | n | 20µM | n | n | u | u
CCOc1ccccc1N1CC(C(=O)N(CC)C2CCS(=O)(=O)C2)CC1=O (configuration not stated) | n | n | n | n | n | n

Screening results (PubChem BioAssay)
